Screening results (PubChem BioAssay)
TRHR agonist: TRH receptor (human) agonism; P34981; 0.18% of 360,000 active; activation, % at 2 µM; TRHR cells, calcium flux fluo-8, FDSS agonist mode; further: 0% is about no effect
Target sequence (P34981 whole entry, looked up): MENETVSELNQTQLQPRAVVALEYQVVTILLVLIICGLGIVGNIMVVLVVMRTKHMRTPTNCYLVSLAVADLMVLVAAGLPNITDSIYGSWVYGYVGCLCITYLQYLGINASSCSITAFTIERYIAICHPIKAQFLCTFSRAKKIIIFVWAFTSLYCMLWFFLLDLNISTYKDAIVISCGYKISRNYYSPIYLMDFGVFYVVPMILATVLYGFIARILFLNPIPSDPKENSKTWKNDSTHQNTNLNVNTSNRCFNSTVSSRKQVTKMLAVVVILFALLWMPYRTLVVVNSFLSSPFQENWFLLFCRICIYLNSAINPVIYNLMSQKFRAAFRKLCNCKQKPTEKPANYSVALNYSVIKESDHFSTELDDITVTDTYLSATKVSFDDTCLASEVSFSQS
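Read-out: compound-evoked intracellular calcium rise in TRHR cells, fluo-8 dye, kinetic FDSS fluorescence at 1 s/cycle following a 10-cycle baseline. Cells cultured overnight before dye loading (30 min–1.5 h, RT).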
D1 antagonist: human D1 dopamine receptor antagonism | P21728 | HEK293 TREx D1 cells, calcium flux, dopamine EC80; stronger effect = lower value | activity change, negative = inhibition, % at 10 µM | 3.2% of 360,000 active; in the data active means activity change below about -30%; further: on the % scale 0 is the no-effect control and ±100 the full control effect
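After overnight tetracycline induction at 30 C, force-coupled D1 HEK293 cells took up a no-wash calcium dye at room temperature. Compounds were added and monitored 180 s, and the response to EC80 dopamine was then recorded.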
TRHR PAM: allosteric enhancers of human TRH receptor; TRHR cells, fluo-8 calcium fluorescence, EC20 TRH enhancement; P34981; enhancement, % at 2 µM; 0.66% of 360,000 active; in the data active means enhancement above about 30%; further: 0% is about no effect
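TRHR-expressing cells loaded with fluo-8 calcium dye were read kinetically (ex 480/em 530) during compound addition, then stimulated with an EC20 of TRH (10 nM final). Enhancement of the Gq-mediated intracellular calcium response was scored.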
D1 potentiator: human D1 dopamine receptor positive modulation | P21728 | HEK293 TREx D1 cells, calcium flux, dopamine EC20 potentiation | potentiation, % at 10 µM | 0.036% of 360,000 active | AID 504651; in the data active means potentiation above about 30%; further: 0% is about no effect
D1 ag: activates the human D1 dopamine receptor; 1% of 360,000 active; HEK293 T-REx D1 cells, calcium flux, agonist mode; activation, % at 2 µM; further: 0% is about no effect
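Tetracycline-induced HEK293 TREx D1 cells, force-coupled to calcium signalling, were dye-loaded with a no-wash calcium kit. Compound was pin-added after a 10 s baseline. Fluorescence was read kinetically at 1 cycle/s for 180 s, with calcium rises flagged as agonism.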
* = called active by the depositor; x = no result shown; ! = not confirmed by another sample. Most compounds without a hit are left out; they make up all but 4.6% or so of the library. Unless noted, no stated cut-off is given here; in the data, active means activation above about 30%; inactive means the rest.

SMILES | TRHR agonist | D1 antagonist | TRHR PAM | D1 potentiator | D1 ag
C=CCN=C1N[C@@H](c2ccc(Br)cc2)C(C(=O)OC)=C(C)N1Cc1ccccc1 | 1 | 22 | -8 | 0 | 31*
CCOc1ccc(OC(=O)c2cn(-c3ccc(C)cc3)c(=O)c3ccccc23)cc1 | 1 | 3 | -11 | 4 | 1
CCCCC(CC)CNC(=O)CCS(=O)(=O)c1cccc2nonc12 (configuration not stated) | -1 | -56* | 2 | -2 | 3
O=C(COc1ccc(N2C(=O)c3ccccc3C2=O)cc1)c1ccccc1 | 0 | -32* | -4 | -8 | 1
C=CCNC(=S)NNC(=O)c1ccccc1 | 0 | 11 | 39* | -3 | 6
S=C(NC1CCCC1)NC1CC1 | 0 | -41* | 18 | -5 | 6
CCOC(=O)c1oc2cc(OC(C)=O)ccc2c(=O)c1-c1ccc(OC)c(OC)c1 | 0 | -1 | 5 | 0 | 2
COc1cccc(NC(=O)CCS(=O)(=O)c2ccc3c(c2)oc(=O)n3C)c1 | 0 | -30*! | 7 | 2 | 3
COc1ccccc1NC(=O)c1ccc(CN2C(=O)C(C)=C(c3ccc(C)c(C)c3)S2(=O)=O)cc1 | 0 | -3 | -2 | -7 | 3
Cc1ccc(C(=O)N2CCN(c3ccccc3F)CC2)cc1NC(=O)c1nsc2ccccc12 | 0 | -5 | -12 | 0 | 6
Clc1ccc(CN2CCN(c3ncccn3)CC2)c(Cl)c1 | -1 | -37* | -4 | -4 | 7
COc1ccc(CNC(=O)c2ccc(C(C)C)cc2)cc1 | -1 | -47* | -3 | -4 | 3
COCCCNCCCCOc1ccccc1-c1ccccc1 | 0 | -37* | 4 | -8 | 15
CCN(CC)S(=O)(=O)c1ccc2c(c1)c(=O)c(C(=O)N1CCN(c3ccc(OC)cc3)CC1)cn2C | -2 | -9 | 5 | 1 | -1
CC(=O)c1cccc(NS(=O)(=O)c2cccc(S(=O)(=O)c3ccc(Br)cc3)c2)c1 | 0 | -41* | 1 | -1 | 27
CCOc1ccc(C(=O)Nc2c(C(=O)c3ccccc3)oc3ccccc23)cc1 | 32* | 7 | 6 | 4 | 143*
Cc1ccc(CC(=O)Nc2ccc([N+](=O)[O-])cc2C)cc1 | -1 | -41* | 6 | -5 | 11
O=C(Nc1ccc(Cl)c(C(F)(F)F)c1)C1CCN(S(=O)(=O)c2cccc3nonc23)CC1 | 1 | -12 | 1 | 0 | 8
CCOC(=O)c1ccc(N2CCCCC2)c(NS(=O)(=O)c2cccc(C(F)(F)F)c2)c1 | 1 | -48* | -8 | -3 | 5
CCN(CC)c1ccc2cc(-c3nc(-c4cc(OC)c(OC)c(OC)c4)no3)c(=O)oc2c1 | 122* | -29 | 13 | -1 | 153*
COc1ccc(C2c3c4c(n(C)c3CCN2C)CCN(C)C4c2ccc(OC)cc2)cc1 (configuration not stated) | 2 | -31* | -5 | -2 | 2
O=C(NCc1ccc(Cl)cc1)c1ccc(CSCc2cccc(Cl)c2)o1 | 3 | -16 | -4 | -4 | 39*
Cc1cc2c(cc1S(=O)(=O)CCC(=O)N1CCCC(C)C1)OCC(=O)N2 (configuration not stated) | 0 | -4 | 11 | -2 | 4
CCOC(=O)c1c(C)[nH]c(C)c1S(=O)(=O)NCCN1CCN(c2cc(Cl)ccc2C)CC1 | 0 | -42* | -2 | -18 | 1
Cc1ccc(NC(=O)c2c(C)oc3ccc(O)c(CN4CCCCCC4)c23)cc1 | -1 | 22 | 6 | -1 | 4
SMILES | TRHR agonist | D1 antagonist | TRHR PAM | D1 potentiator | D1 ag
COc1ccc(CN2CCc3cc(OC)c(OC)cc3C2)cc1O | 0 | -48* | 5 | -4 | 1
COC(=O)CN1C(C(=O)c2ccccc2)=C(OC(=O)c2ccc(F)cc2)c2ccccc2S1(=O)=O | 1 | -78* | -8 | -1 | 0
CC(C)NC(=O)/C(C#N)=C\c1ccc(N(C)C)o1 | -1 | -5 | 2 | 3 | 3
O=c1c(-c2ccccc2)c(-c2ccccc2)oc2cc(O)cc(O)c12 | -3 | 53 | -10 | -1 | 40*
CCOc1ccccc1/C=N/NC(=O)Cc1csc(Nc2cccc(C(F)(F)F)c2)n1 | 0 | 7 | -5 | -2 | 3
O=S(=O)(N1CCCCC1)N1CCN(CC(O)COc2ccc3cc(Br)ccc3c2)CC1 (configuration not stated) | 4 | 5 | -4 | -3 | 3
COc1ccc(-c2nn(-c3ccccc3)cc2C(=O)NC(=S)N2CCOCC2)cc1OC | -1 | -39* | 16 | 1 | 0
CCOc1ccc(NC(=O)Nc2cc(-c3ccccc3)sc2C(=O)OC)cc1 | 1 | 6 | -1 | 7 | 4
CCCCOc1ccc(C(=O)N2CCN(CCc3ccncc3)CC2)cc1 | -2 | -3 | 13 | 0 | -3
COc1ccc(-c2cc(C(F)(F)F)n3nc(C(=O)NCC45CC6CC(CC(C6)C4)C5)cc3n2)cc1 | 5 | -1 | 0 | -1 | -1
Cc1ccc(-c2cc(C(=O)Nc3cc(C)ccc3O)no2)cc1 | 0 | -8 | 0 | 2 | 3
Fc1cccc(Cl)c1Cn1nnc(-c2ccc(N3CCOCC3)cc2)n1 | -1 | -36* | 4 | -2 | 6
CCn1nc(-c2ccccc2)c2nc3ccccc3nc21 | 20 | 17 | -5 | 0 | 98*
CCC(C)NCC(O)COCc1ccc(Cl)cc1 (configuration not stated) | -1 | 6 | 4 | -1 | 36*
COC(=O)c1ccc[n+](CC(=O)c2ccc(Br)cc2)c1 | 0 | -35* | -6 | 0 | 5
O=S(=O)(Nc1ccc(Cl)cc1)c1cccc(S(=O)(=O)c2ccc(Cl)c(Cl)c2)c1 | 2 | 13 | -7 | -3 | 0
O=C(NCc1ccco1)c1ccc2c(c1)N(Cc1ccc(Cl)cc1)CCS2 | 0 | -37* | -2 | -8 | 2
O=C(c1cccc(C(F)(F)F)c1)N1CCCC1 | 0 | 2 | 3 | -4 | 1
COc1ccccc1NC(=O)CCN1C(=O)C2C3CCC(C3)C2C1=O (configuration not stated) | 0 | -78* | -2 | -6 | 1
COc1ccc(OC)c(NC(=O)Cc2c(C(=O)O)[nH]c3ccc(Cl)cc23)c1 | -1 | -13 | 2 | -4 | 2
O=C(NC1CCCC1)c1ccc2c(=O)n(Cc3ccccc3)c(SCc3ccccc3F)nc2c1 | 1 | 9 | 0 | -3 | 3
Cc1cc(C)c2c(=O)cc(C(=O)Nc3ccc(C)c(Cl)c3)oc2c1 | 0 | 8 | -2 | -1 | 1
COc1ccc(-c2nnc(SCC(=O)Nc3ccc(C)cc3)n2C)cc1 | 0 | -90* | -1 | 0 | 0
Cc1ccc2oc3c(c(=O)c2c1)C1(C(=O)N(C)c2ccccc21)N(CCCO)C3=O (configuration not stated) | 0 | -5 | 36* | -1 | -1
COc1ccc(C)cc1Nc1ncnc2c1c(-c1ccccc1)cn2-c1ccc(C)cc1 | 0 | 7 | 27 | -1 | -1
